Measurements published in PubChem BioAssay (Tox21).
Inconclusive results are not listed. Activity calls are given as the source filed them. Unless noted, calls follow the shape of the full dose curve.

Tests used:
[1] = qHTS assay to identify small molecule agonists of the sonic hedgehog signaling (Shh) pathway (AID 1259368);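 also: NIH/3T3-derived 3T3Gli1-Luc cells carrying a stable Gli1-driven firefly luciferase reporter; series mostly up to about 92 µM; nearly all actives have a fitted effect of over 15% in size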
Method in brief: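 Steps: seed 3T3 Gli1-Luc cells, incubate 4 hr at 37 C, pin-transfer compounds in DMSO alongside a positive control, incubate 24 hr, add luciferase detection reagent, wait 30 min at room temperature, read luminescence.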

[2] = qHTS assay to identify small molecule antagonists of the sonic hedgehog signaling (Shh) pathway (AID 1259369); also: nearly all actives have a fitted effect of over 45% in size
Method in brief: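 Inhibition of Shh signalling is measured as reduced Gli1-response-element firefly luciferase output in an NIH/3T3-derived stable reporter clone stimulated with conditioned medium for 24hr.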

[3] = biological target: Estrogen receptor beta (Homo sapiens) (UniProt Q92731); assay: qHTS assay to identify small molecule agonists of the estrogen receptor beta (ER-beta) signaling pathway (AID 1259377; active = well fitted activation curve with a large enough effect in the signal ratio in the repeat runs, not every such curve was filed as active; the % refers to the signal ratio)
Method in brief: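 A UAS-controlled beta-lactamase reporter in ER-beta-UAS-bla HEK293T cells reports receptor activation. Compounds act for 16 hr at 37C in 2% charcoal-stripped serum, and a FRET substrate is read by fluorescence after 2 hours.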

[4] = biological target: Estrogen receptor beta (Homo sapiens) (UniProt Q92731); assay: qHTS assay to identify small molecule antagonists of the estrogen receptor beta (ER-beta) signaling pathway (AID 1259378; active = well fitted inhibition curve with a large enough effect in the signal ratio in the repeat runs, not every such curve was filed as active; the % refers to the signal ratio)
Method in brief: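 Antagonist mode: compounds added to beta-lactamase reporter HEK293T ER-beta-UAS cells stimulated with E2 (1nM final), 16 hr at 37C. LiveBLAzer B/G FRET substrate, 2 hours room temperature, fluorescence read-out.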

[5] = qHTS assay to identify small molecule agonists of the androgen receptor (AR) signaling pathway in the presence of an antagonist - cell viability counter screen (AID 1259379; active = well fitted curve in the direction sought with a large enough effect in the repeat runs; an effect the other way counts as inactive or inconclusive;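 also: MDA-kb2 human breast cancer cells carrying an MMTV luciferase reporter; series mostly up to about 92 µM; nearly all actives have a fitted effect of over 25% in size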)
Method in brief: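 Fluorescence from CellTiter-Fluor, added after 15 hr and read 1 hr later, gave cell viability. Cells were MDA-kb2 exposed to compounds (15 concentrations) in the presence of 3.0uM nilutamide at 37C, 0% CO2.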

[6] = qHTS assay to identify small molecule agonists of the estrogen receptor beta (ER-beta) signaling pathway - cell viability counter screen (AID 1259380; active = well fitted curve in the direction sought with a large enough effect in the repeat runs; an effect the other way counts as inactive or inconclusive; also: nearly all actives have a fitted effect of over 30% in size)
Method in brief: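 Same-well viability counter screen. Cells: ER-beta-UAS-bla HEK293T, plated 6 hr before compound, in 2% charcoal-stripped FBS. Compound exposure 16 hr, 37C; viability by CellTiter-Glo luminescence after 30 min at room temperature.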

[7] = qHTS assay to identify small molecule antagonists of the estrogen receptor beta (ER-beta) signaling pathway - cell viability counter screen (AID 1259382; active = well fitted curve in the direction sought with a large enough effect in the repeat runs; an effect the other way counts as inactive or inconclusive;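 also: HEK293T cells carrying ER-beta-UAS-bla reporter stimulated with estradiol; series mostly up to about 92 µM; nearly all actives have a fitted effect of over 55% in size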)
Method in brief: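 Following a 6 hr plating period, HEK293T cells carrying a UAS-driven beta-lactamase reporter under ER-beta control received compounds and 1nM E2 (final). After 16 hr at 37C and 2 hr substrate loading, CellTiter-Glo luminescence indicated viability.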

[8] = biological target: Estrogen receptor (Homo sapiens) (UniProt P03372); assay: qHTS assay to identify small molecule agonists of the estrogen receptor alpha (ER-alpha) signaling pathway in the presence of an antagonist (AID 1259383); also: top concentration of the series differs between compounds; nearly all actives have a fitted effect of over 15% in size
Method in brief: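 Cells are hormone-deprived for 5 days (charcoal-stripped FBS, no phenol red), plated for 24hr, spiked with 10.0nM ICI-182,780, then dosed at 15 concentrations. After 22hr at 37C, ONE-Glo luminescence reports ERE-luciferase activity.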

[9] = qHTS assay to identify small molecule agonists or antagonists of the thyroid stimulating hormone receptor (TSHR) signaling pathway - wild type cell line counter screen (AID 1259384)
Method in brief: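 Counter screen in untransfected Hek293: compounds (15-point titration, triplicate) plus phosphodiesterase inhibitor Ro20-1724 added after 18 h plating; 30 min RT. Intracellular cAMP via competitive d2/cryptate immunoassay, 1 h incubation.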

[10] = biological target: Thyrotropin receptor (Homo sapiens) (UniProt P16473); assay: qHTS assay to identify small molecule antagonists of the thyroid stimulating hormone receptor (TSHR) signaling pathway (AID 1259385); also: nearly all actives have a fitted effect of over 20% in size
Method in brief: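 Antagonist mode: compound-treated TSHR-expressing HEK293 cells were stimulated with 1.5 ng/mL TSH (final) in presence of Ro20-1724 for 30 min at RT. HTRF cAMP detection after 1 h; each compound tested at 15 concentrations, triplicate.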

[11] = qHTS assay to identify small molecule agonists of the estrogen receptor alpha (ER-alpha) signaling pathway in the presence of an antagonist - cell viability counter screen (AID 1259386; active = well fitted curve in the direction sought with a large enough effect in the repeat runs; an effect the other way counts as inactive or inconclusive;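 also: series mostly up to about 92 µM; cells exposed to compounds for 22 h at 37 °C before the viability read; nearly all actives have a fitted effect of over 30% in size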)
Method in brief: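 Cells are starved of estrogens for 5 days in charcoal-stripped serum, seeded for 24hr and co-treated with ICI-182,780 (10.0nM final) and test compounds. After 22hr at 37C, viability is read as CellTiter-Fluor fluorescence.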

[12] = biological target: Progesterone receptor (Homo sapiens) (UniProt P06401); assay: qHTS assay to identify small molecule agonists of the progesterone receptor (PR) signaling pathway (AID 1346784); also: nearly all actives have a fitted effect of over 30% in size
Method in brief: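 Agonist mode, quantitative HTS format in a HEK 293T line expressing a UAS-controlled beta-lactamase reporter; 16 hr compound exposure at 37C in 2% charcoal-stripped FBS, then LiveBLAzer B/G FRET fluorescence.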

[13] = biological target: Progesterone receptor (Homo sapiens) (UniProt P06401); assay: qHTS assay to identify small molecule antagonists of the progesterone receptor (PR) signaling pathway (AID 1346795; active = well fitted inhibition curve with a large enough effect in the signal ratio in the repeat runs, not every such curve was filed as active; the % refers to the signal ratio)
Method in brief: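 HEK293T PR-UAS-bla reporter cells in charcoal-stripped serum (2%) received compound after a 6 hr settling period, followed by R5020 agonist at 1 nM final; 16 hr incubation preceded the FRET substrate step and fluorescence measurement.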

[14] = qHTS assay to identify small molecule antagonists of the progesterone receptor (PR) signaling pathway - cell viability counter screen (AID 1346798; active = well fitted curve in the direction sought with a large enough effect in the repeat runs; an effect the other way counts as inactive or inconclusive; also: series mostly up to about 92 µM; nearly all actives have a fitted effect of over 50% in size)
Method in brief: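 Same-well multiplex: after 16 hr at 37C with compound and R5020 stimulation, HEK293T cells carrying a UAS-bla reporter received LiveBLAzer substrate (2 hr RT), then CellTiter-Glo (30 min RT) for luminescent viability.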

[15] = qHTS assay to identify small molecule antagonists of the TGF-beta/Smad signaling pathway - cell viability counter screen (AID 1346824; active = well fitted curve in the direction sought with a large enough effect in the repeat runs; an effect the other way counts as inactive or inconclusive; also: nearly all actives have a fitted effect of over 50% in size)
Method in brief: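 Cytotoxicity counter-screen run in the same wells as the beta-lactamase Smad reporter read: CellTiter-Glo luminescence after 30 min at room temperature. HEK 293T SBE-bla cells had 5 hr compound exposure at 37 C with TGF-beta1 (0.25 ng/mL stock).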

[16] = qHTS assay to identify small molecule agonists of the TGF-beta/Smad signaling pathway - cell viability counter screen (AID 1346829; active = well fitted curve in the direction sought with a large enough effect in the repeat runs; an effect the other way counts as inactive or inconclusive; also: top concentration of the series differs between compounds; nearly all actives have a fitted effect of over 45% in size)
Method in brief: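 Tox21 qHTS format: SBE-bla HEK 293T cells treated with DMSO-dissolved compounds for 5 hr; CellTiter-Glo luminescence after 30 min at room temperature.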

[17] = qHTS assay to identify small molecule agonists of the TGF-beta/Smad signaling pathway (AID 1346859; active = well fitted activation curve with a large enough effect in the signal ratio in the repeat runs, not every such curve was filed as active; the % refers to the signal ratio; also: series mostly up to about 77 µM)
Method in brief: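 Smad-responsive beta-lactamase reporter cells (HEK 293T) received compounds from DMSO stocks after overnight attachment, were incubated 5 hr, then treated 2 hr with FRET substrate before dual-emission fluorescence measurement (405 nm excitation).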

[18] = biological target: Thyrotropin-releasing hormone receptor (Homo sapiens) (UniProt P34981); assay: qHTS assay to identify small molecule antagonists of the thyrotropin-releasing hormone receptor (TRHR) signaling pathway (AID 1346877; active = well fitted inhibition curve with a large enough effect in the repeat runs, not every such curve was filed as active; also: series mostly up to about 51 µM)
Method in brief: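 Cells (TRHR-HEK293) are plated and kept 18 h at 37 °C/5% CO2. A calcium-sensitive dye is added for 2 h, compound follows for 5 min at room temperature, and TRH is then given at 1 nM final.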

[19] = qHTS assay to identify small molecule agonists of the progesterone receptor (PR) signaling pathway - cell viability counter screen (AID 1346799); also: nearly all actives have a fitted effect of over 45% in size
Method in brief: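 Counter screen for cytotoxicity: compound-treated PR-UAS-bla HEK293T cells (16 hr, 37C, 5% CO2) were assayed with CellTiter-Glo, luminescence measured after 30 min at room temperature.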

[20] = biological target: Androgen receptor (Homo sapiens) (UniProt P10275); assay: qHTS assay to identify small molecule agonists of the androgen receptor (AR) signaling pathway in the presence of an antagonist (AID 1259381); also: nearly all actives have a fitted effect of over 15% in size
Method in brief: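 Cells are MDA-kb2 (human breast carcinoma, MMTV-luc, AR/GR responsive). Nilutamide is present at 3.0uM final throughout; compounds are added at 15 concentrations and incubated 16hr at 37C before ONE-Glo luminescence detection.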
% is scaled to controls: 0 for no effect and ±100 for the full control effect.

Sequence of Estrogen receptor (Homo sapiens) (P03372 whole entry, looked up): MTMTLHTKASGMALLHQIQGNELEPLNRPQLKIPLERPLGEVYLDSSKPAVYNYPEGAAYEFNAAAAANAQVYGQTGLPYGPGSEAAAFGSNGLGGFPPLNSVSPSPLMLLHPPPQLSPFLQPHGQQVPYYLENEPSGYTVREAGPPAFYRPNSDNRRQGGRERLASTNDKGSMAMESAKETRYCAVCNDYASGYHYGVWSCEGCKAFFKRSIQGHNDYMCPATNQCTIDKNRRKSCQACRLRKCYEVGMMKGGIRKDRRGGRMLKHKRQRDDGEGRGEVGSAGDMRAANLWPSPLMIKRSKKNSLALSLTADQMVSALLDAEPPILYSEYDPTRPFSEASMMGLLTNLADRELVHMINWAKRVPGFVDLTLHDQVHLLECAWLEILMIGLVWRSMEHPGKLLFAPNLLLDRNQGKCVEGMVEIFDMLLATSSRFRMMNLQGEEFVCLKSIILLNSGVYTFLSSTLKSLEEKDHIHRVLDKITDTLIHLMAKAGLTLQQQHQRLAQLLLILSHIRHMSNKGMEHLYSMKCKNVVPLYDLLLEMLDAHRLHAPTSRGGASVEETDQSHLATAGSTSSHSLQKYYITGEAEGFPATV
Sequence of Thyrotropin-releasing hormone receptor (Homo sapiens) (P34981 whole entry, looked up): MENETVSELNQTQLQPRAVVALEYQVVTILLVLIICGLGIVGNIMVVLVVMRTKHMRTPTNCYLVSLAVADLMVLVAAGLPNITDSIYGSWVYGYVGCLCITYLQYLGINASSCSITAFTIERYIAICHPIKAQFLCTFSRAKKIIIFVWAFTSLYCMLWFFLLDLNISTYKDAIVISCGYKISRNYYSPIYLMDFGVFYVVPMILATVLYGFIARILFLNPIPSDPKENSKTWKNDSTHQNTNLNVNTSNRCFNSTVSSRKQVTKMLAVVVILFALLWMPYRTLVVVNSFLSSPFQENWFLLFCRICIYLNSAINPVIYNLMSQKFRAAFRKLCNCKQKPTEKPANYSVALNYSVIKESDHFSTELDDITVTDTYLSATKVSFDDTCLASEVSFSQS
Sequence of Thyrotropin receptor (Homo sapiens) (P16473 whole entry, looked up): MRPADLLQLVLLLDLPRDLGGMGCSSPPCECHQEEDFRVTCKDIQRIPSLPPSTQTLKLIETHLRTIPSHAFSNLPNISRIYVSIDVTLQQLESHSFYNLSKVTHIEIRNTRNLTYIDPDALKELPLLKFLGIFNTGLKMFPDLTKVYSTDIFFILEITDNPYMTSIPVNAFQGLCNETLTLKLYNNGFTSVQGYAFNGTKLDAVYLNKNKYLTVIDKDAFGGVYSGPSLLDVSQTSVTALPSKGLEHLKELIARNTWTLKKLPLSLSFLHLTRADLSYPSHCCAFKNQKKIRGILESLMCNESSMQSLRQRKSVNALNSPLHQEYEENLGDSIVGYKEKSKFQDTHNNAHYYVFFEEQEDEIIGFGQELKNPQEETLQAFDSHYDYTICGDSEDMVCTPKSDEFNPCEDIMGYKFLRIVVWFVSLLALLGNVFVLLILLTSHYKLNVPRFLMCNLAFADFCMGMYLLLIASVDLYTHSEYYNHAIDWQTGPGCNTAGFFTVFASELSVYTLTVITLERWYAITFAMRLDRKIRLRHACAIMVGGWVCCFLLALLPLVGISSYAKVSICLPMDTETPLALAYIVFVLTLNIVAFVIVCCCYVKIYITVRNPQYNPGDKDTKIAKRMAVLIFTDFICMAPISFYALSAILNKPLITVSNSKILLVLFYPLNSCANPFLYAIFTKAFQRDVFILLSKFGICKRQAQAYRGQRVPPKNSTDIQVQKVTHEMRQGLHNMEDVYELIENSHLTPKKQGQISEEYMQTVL
Sequence of Progesterone receptor (Homo sapiens) (P06401 whole entry, looked up): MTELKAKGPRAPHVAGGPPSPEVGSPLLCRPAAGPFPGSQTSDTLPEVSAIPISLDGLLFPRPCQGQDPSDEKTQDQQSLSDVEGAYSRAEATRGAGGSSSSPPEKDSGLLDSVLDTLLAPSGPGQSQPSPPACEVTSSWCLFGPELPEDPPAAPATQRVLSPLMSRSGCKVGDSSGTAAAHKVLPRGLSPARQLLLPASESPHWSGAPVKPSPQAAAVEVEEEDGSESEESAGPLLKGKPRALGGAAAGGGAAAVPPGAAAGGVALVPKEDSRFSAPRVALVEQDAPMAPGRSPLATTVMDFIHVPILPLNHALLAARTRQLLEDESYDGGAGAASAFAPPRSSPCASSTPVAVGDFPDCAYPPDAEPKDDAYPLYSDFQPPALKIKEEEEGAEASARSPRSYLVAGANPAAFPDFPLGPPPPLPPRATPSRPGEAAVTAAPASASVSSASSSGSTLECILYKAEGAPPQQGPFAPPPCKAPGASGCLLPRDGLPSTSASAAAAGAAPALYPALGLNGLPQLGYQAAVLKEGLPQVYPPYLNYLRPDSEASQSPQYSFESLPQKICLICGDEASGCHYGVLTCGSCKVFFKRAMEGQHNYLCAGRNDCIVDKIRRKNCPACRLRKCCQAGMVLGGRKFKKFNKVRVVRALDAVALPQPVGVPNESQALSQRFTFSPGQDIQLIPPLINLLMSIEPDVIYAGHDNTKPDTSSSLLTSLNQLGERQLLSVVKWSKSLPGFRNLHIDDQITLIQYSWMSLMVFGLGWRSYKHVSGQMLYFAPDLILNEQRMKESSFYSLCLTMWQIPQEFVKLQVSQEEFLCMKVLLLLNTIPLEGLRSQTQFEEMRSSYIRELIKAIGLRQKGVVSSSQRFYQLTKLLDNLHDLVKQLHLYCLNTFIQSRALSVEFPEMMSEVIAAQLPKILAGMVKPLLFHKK
Sequence of Estrogen receptor beta (Homo sapiens) (Q92731 whole entry, looked up): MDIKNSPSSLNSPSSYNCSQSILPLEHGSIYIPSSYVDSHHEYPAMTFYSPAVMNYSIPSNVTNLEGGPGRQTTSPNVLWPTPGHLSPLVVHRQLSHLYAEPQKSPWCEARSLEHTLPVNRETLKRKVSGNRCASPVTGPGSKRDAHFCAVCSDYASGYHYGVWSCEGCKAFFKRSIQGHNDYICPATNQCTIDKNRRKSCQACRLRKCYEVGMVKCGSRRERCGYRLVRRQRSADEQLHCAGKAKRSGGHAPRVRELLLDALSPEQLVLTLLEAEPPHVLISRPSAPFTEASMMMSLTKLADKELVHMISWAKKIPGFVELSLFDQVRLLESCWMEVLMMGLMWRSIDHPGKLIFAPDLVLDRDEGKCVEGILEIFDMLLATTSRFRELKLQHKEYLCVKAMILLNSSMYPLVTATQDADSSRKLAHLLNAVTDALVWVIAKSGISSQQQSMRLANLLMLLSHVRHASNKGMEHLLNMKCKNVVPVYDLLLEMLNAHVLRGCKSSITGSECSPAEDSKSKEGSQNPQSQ
Sequence of Androgen receptor (Homo sapiens) (P10275 whole entry, looked up): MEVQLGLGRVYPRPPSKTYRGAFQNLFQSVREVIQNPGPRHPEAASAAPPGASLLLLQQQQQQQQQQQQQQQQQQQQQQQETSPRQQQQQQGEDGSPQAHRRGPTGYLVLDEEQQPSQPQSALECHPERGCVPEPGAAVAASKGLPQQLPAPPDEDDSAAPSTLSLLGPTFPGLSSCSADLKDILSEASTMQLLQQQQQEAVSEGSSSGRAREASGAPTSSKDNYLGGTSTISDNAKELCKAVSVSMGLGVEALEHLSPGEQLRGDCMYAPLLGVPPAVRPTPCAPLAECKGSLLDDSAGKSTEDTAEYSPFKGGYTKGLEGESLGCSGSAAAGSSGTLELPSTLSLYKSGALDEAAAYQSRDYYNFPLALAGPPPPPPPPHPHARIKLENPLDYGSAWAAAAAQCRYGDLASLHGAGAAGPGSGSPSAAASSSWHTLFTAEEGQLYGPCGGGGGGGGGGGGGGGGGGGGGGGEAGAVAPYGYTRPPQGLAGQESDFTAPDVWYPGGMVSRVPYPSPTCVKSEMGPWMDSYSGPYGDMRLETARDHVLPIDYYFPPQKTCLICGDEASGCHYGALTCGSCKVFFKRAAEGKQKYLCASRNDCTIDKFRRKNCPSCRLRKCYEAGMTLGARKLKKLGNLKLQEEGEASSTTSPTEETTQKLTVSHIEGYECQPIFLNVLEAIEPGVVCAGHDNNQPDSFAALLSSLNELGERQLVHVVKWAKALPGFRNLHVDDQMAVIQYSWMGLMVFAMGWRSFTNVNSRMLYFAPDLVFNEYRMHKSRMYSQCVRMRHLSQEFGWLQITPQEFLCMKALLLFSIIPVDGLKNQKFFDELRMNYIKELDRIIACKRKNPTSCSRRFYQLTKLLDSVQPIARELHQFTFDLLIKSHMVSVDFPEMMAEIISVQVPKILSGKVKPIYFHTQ

C=C(C)C(=O)OCCCCCCCCCCCCCCCCCC
inactive: activity change [1] -0.0741% [at 18.9 µM, stronger effect = higher value] | activity change, negative = inhibition [2] 6.62% [at 19 µM] | activation [3] 0.356% [at 19 µM] | activity, negative = inhibition [4] -0.254% [at 19 µM] | activity change, negative = cytotoxicity [5] 0.335% [at 19 µM] | activity change, negative = cytotoxicity [6] -0.0598% [at 19 µM] | activity change, negative = cytotoxicity [7] 13.7% [at 19 µM] | activation [8] 0.0113% [at 19 µM] | cAMP activity change [9] -1.57% [at 18.9 µM] | activity change, negative = inhibition [10] 0.559% [at 19 µM] | activity change, negative = cytotoxicity [11] -3.47% [at 19 µM] | activation [12] 1.29% [at 19 µM] | activity change, negative = inhibition [13] -2.15% [at 18.9 µM] | activity change, negative = cytotoxicity [14] 16.4% [at 18.9 µM] | viability change, negative = cytotoxic [15] 11% [at 15.8 µM] | activity change, negative = cytotoxicity [16] 16.7% [at 15.8 µM] | activation [17] 6.67% [at 15.8 µM] | activity, negative = inhibition [18] -4.03% [at 10.5 µM]

CCN(CC)S(=O)(=O)c1ccc(C(=O)O)cc1
inactive: Potency [1] | Potency [2] | outcome [3] | Potency [4] | Potency [5] | Potency [6] | Potency [7] | Potency [8] | outcome [9] | Potency [10] | outcome [11] | Potency [12] | Potency [13] | Potency [14] | Potency [19] | outcome [15] | outcome [17] | outcome [18]

C1CCCCCCCCCCC1
inactive: activity change [1] -0.649% [at 18.9 µM, stronger effect = higher value] | activity change, negative = inhibition [2] 13.4% [at 19 µM] | activation [3] -0.402% [at 19 µM] | activity, negative = inhibition [4] 0.969% [at 19 µM] | activity change, negative = cytotoxicity [5] -1.18% [at 19 µM] | activity change, negative = cytotoxicity [6] -0.0692% [at 19 µM] | Potency [20] | activity change, negative = cytotoxicity [7] 1.11% [at 19 µM] | activation [8] -2.76% [at 19 µM] | cAMP activity change [9] -4.57% [at 18.9 µM] | activity change, negative = inhibition [10] -0.259% [at 19 µM] | activation [12] -0.689% [at 19 µM] | activity change, negative = inhibition [13] 0.992% [at 18.9 µM] | activity change, negative = cytotoxicity [14] 8.3% [at 18.9 µM] | viability change, negative = cytotoxic [15] 13% [at 15.8 µM] | activity change, negative = cytotoxicity [16] 5.27% [at 15.8 µM] | activation [17] 1.5% [at 15.8 µM] | activity, negative = inhibition [18] -13.6% [at 10.5 µM]

COCc1ccc(COC)cc1
inactive: Potency [1] | Potency [2] | outcome [3] | Potency [4] | Potency [5] | Potency [6] | Potency [7] | Potency [8] | outcome [11] | Potency [12] | Potency [14] | Potency [19] | outcome [16] | outcome [17] | outcome [18]

C[N+](C)(C)CC[N+]1(C)Cc2c(Cl)c(Cl)c(Cl)c(Cl)c2C1
inactive: Potency [1] | Potency [2] | outcome [3] | Potency [4] | Potency [5] | Potency [6] | Potency [7] | Potency [8] | outcome [9] | Potency [10] | outcome [11] | Potency [12] | Potency [13] | Potency [14] | Potency [19] | outcome [16] | outcome [17] | outcome [18]

O=C1OC(=O)c2cc([N+](=O)[O-])ccc21
inactive: Potency [1] | Potency [2] | outcome [3] | Potency [4] | Potency [5] | Potency [6] | Potency [7] | Potency [8] | outcome [9] | Potency [10] | outcome [11] | Potency [12] | Potency [13] | Potency [14] | Potency [19] | outcome [15] | outcome [16] | outcome [17] | outcome [18]

COc1cccc(Br)c1
inactive: Potency [1] | Potency [2] | outcome [3] | Potency [4] | Potency [5] | Potency [6] | Potency [20] | Potency [7] | Potency [8] | outcome [9] | Potency [10] | outcome [11] | Potency [13] | Potency [14] | outcome [15] | outcome [16] | outcome [17] | outcome [18]
